# Test system: HCoV-229E
# Design: species or system Huh-7
# Details: 24 h, 10 µM; inhibitor
structure (smiles),measurement,value
C=C1C(=O)O[C@@H]2[C@H]3O[C@]3(C)CC/C=C(\C)CC[C@@H]12 [Parthenolide],229E Inhibition rate,24.7

# Source: PMC12431657, “Discovery and mechanistic insights of dibenzoylmethane as a broad spectrum inhibitor of coronavirus” (PLOS Pathogens, 2025)
